{"source": "PubChem BioAssay AID1117291", "about": "(Broad Institute, 2014)", "note": "Results with a measured potency or affinity are listed apart. Records with an inconclusive call do not appear. The source made the active and inactive calls.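 The calls were made as follows: active = compound whose fitted half-maximal potency lies at or below double its highest tested dose in every test; inconclusive = tests disagree, or a flat partial loss, or a poor fit; inactive = every test inactive.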"}
{"test": "hepatoma cell viability loss – CellTiter-Glo luminescence, dry powder, set 20, cytotoxicity control, dose response (AID 1117291)", "conditions": "HepG2 viability, CellTiter-Glo ATP luminescence, 72 h; series mostly up to 26 µM; activity change, negative = cytotoxicity: at the top concentration"}
{"smiles": "CC(=O)N1CCN(C(=O)C2(NC(=O)NCCc3ccccc3)CCCCC2)CC1", "activity change, negative = cytotoxicity": "-25% (inactive)"}
{"smiles": "O=S(=O)(O)c1ccc(N2N=C(c3ccccc3)CC2c2ccccc2)cc1", "note": "(stereo unspecified)", "activity change, negative = cytotoxicity": "-22.6% (inactive)"}
{"smiles": "CC(=O)N1CCN(C(=O)C2(NC(=O)Nc3ccc(F)cc3)CCCCC2)CC1", "activity change, negative = cytotoxicity": "9.85% (inactive)"}
{"smiles": "CC(=O)N1CCN(C(=O)C2(NC(=O)Nc3ccccc3C(F)(F)F)CCCCC2)CC1", "activity change, negative = cytotoxicity": "-12.9% (inactive)"}
{"smiles": "N#Cc1ccc(S(=O)(=O)Nc2cc(C(F)(F)F)ccc2N2CCCCC2)cc1", "activity change, negative = cytotoxicity": "-15.7% (inactive)"}
{"smiles": "O=S(=O)(Nc1cc(C(F)(F)F)ccc1N1CCCCC1)c1ccc(C(F)(F)F)cc1", "activity change, negative = cytotoxicity": "-34.1% (inactive)"}
{"smiles": "O=S(=O)(Nc1cc(C(F)(F)F)ccc1N1CCCCC1)c1ccc(F)cc1", "activity change, negative = cytotoxicity": "-27.5% (inactive)"}
{"smiles": "O=[N+]([O-])c1cccc(S(=O)(=O)Nc2cc(C(F)(F)F)ccc2N2CCCCC2)c1", "activity change, negative = cytotoxicity": "-7.31% (inactive)"}
{"smiles": "O=S(=O)(Nc1cc(C(F)(F)F)ccc1N1CCCCC1)c1ccc(Br)cc1", "activity change, negative = cytotoxicity": "-18% (inactive)"}
{"smiles": "COc1ccc(C(=O)O)cc1S(=O)(=O)Nc1cc(C(F)(F)F)ccc1N(C)C", "activity change, negative = cytotoxicity": "-10.8% (inactive)"}
{"smiles": "CC(=O)N1CCN(C(=O)C2(NC(=O)Nc3ccc(F)cc3)CCCC2)CC1", "activity change, negative = cytotoxicity": "-14.2% (inactive)"}
{"smiles": "CC(=O)N1CCN(C(=O)C2(NC(=O)Nc3ccc(C(C)C)cc3)CCCC2)CC1", "activity change, negative = cytotoxicity": "-5.85% (inactive)"}
{"smiles": "CC(=O)N1CCN(C(=O)C2(NC(=O)Nc3ccccc3F)CCCCC2)CC1", "outcome": "inactive"}
{"smiles": "COc1cccc(NC(=O)NC2(C(=O)N3CCN(C(C)=O)CC3)CCCCC2)c1", "activity change, negative = cytotoxicity": "0.762% (inactive)"}
{"smiles": "COc1ccc(C(=O)Nc2cc(C(F)(F)F)ccc2N2CCOCC2)cc1S(=O)(=O)O", "activity change, negative = cytotoxicity": "-8.25% (inactive)"}
{"smiles": "CC(=O)N1CCN(C(=O)C2CCCN2C(=O)Nc2ccc(C)cc2)CC1", "note": "(stereo unspecified)", "activity change, negative = cytotoxicity": "-7.76% (inactive)"}
